What all share (assay): Primary qHTS to identify gynecologic anti-cancer compounds using libraries of approved drugs and bioactive compounds (AID 1345084); further: nearly all actives have a fitted effect of over 55% in size
The test system of one experiment is C33A. The settings on record: Gynecologic cancer cell panel viability, ATPlite luminescence, 48 h; series mostly up to 57.5 µM. The gist of the method: (§1)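 In this quantitative HTS, cell killing is estimated from loss of ATP-dependent luciferase light. Cells see five compound concentrations over a 48 h exposure.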
The test system of a further experiment is CAOV3. The settings on record: Gynecologic cancer cell panel viability, ATPlite luminescence, 48 h; series mostly up to 57.5 µM. The gist of the method: as §1
A further experiment has as its system CASKI. The settings on record: Gynecologic cancer cell panel viability, ATPlite luminescence, 48 h; series mostly up to 57.5 µM. The gist of the method: as §1
The test system of a further experiment is Es-2. The following applies: Gynecologic cancer cell panel viability, ATPlite luminescence, 48 h; series mostly up to 57.5 µM. The gist of the method:
as §1

A further experiment has as its system HeLa. The following applies: Gynecologic cancer cell panel viability, ATPlite luminescence, 48 h; series mostly up to 57.5 µM. The gist of the method:
as §1

The test system of the next experiment is Hek293T. The following applies: Gynecologic cancer cell panel viability, ATPlite luminescence, 48 h, control line for the selectivity index; series mostly up to 57.5 µM. The gist of the method:
as §1

A further experiment has as its system JEG-3. The following applies: Gynecologic cancer cell panel viability, ATPlite luminescence, 48 h; series mostly up to 57.5 µM. The gist of the method: as §1

Results filed as inconclusive are left out. A number with no mark means an inactive call. Calls of active or inactive are those of the source. The call rests on the fitted dose curve; in most records, active means well fitted cell-killing curve with a large enough effect; inconclusive means small, poorly fitted or top-dose-only effect, or effect the other way; inactive means flat fitted curve, though single readings scatter.
Potency means the concentration at half of the fitted maximal effect.

As to `C=C1C(=O)OC2C=C(C)CC/C=C(\CO)CC(O)C12` (stereo not given), the Potency result in the experiment with C33A, in the experiment on CAOV3, in the experiment with CASKI, with Es-2, in the experiment on HeLa and in the experiment on Hek293T was “inactive” each time. In addition, the Potency result with JEG-3 is “inactive”.

In the case of `COC1CC(=O)C23C(=O)NC(CC(C)C)C2C(C)C(C)=CC3/C=C(\C)CCCC1O` (stereo not given), the Potency entry with C33A, in the experiment with CAOV3, with CASKI, with Es-2, in the experiment on HeLa and with Hek293T was “inactive” in each case. Moreover, the Potency entry in the experiment on JEG-3 was “inactive”.

Take `C=C1CCC2[C@](C)(CCC[C@@]2(C)C=O)[C@H]1CC/C(C)=C/CO` (stereo not given in full): the Potency result in the experiment with C33A, in the experiment on CAOV3, in the experiment with CASKI, in the experiment on Es-2, in the experiment with HeLa and in the experiment with Hek293T was “inactive” throughout. For the same compound, in the experiment on JEG-3, the Potency entry was “inactive”.

On to `CC(/C=C/C(=O)NO)=C\[C@@H](C)C(=O)c1ccc(N(C)C)cc1`, for which the Potency in the experiment on C33A is 3.55 µM (active); in the experiment with CAOV3 it was 4.47 µM (active); in the experiment on CASKI, 1.58 µM (active); in the experiment on Es-2, 5.62 µM (active); with HeLa, 3.55 µM (active); with Hek293T, 3.16 µM (active). For the same compound, in the experiment on JEG-3, the Potency is 1.41 µM (active).

As to `COc1ccc(-c2csc(NC(=O)[C@H]3CCCCN3S(=O)(=O)c3ccc(C)cc3)n2)cc1`, the Potency entry in the experiment on C33A, with CAOV3, in the experiment on CASKI, in the experiment on Es-2, in the experiment on HeLa and in the experiment with Hek293T was “inactive” each time. Also, the Potency entry in the experiment on JEG-3 is “inactive”.

In the case of `C=C1C(OC2OC(CO)C(O)C(O)C2O)CC2C(C)(C)C(O)CCC2(C)C1CC/C(C)=C\COC(=O)CC(=O)O` (stereo not given), the Potency entry with C33A, with CAOV3, in the experiment on CASKI, with Es-2, in the experiment with HeLa and with Hek293T was “inactive” in each case. Also, in the experiment with JEG-3, the Potency entry was “inactive”.

With `CCCCC1CCN(CCCN2C(=O)CCc3ccccc32)CC1`, the Potency entry in the experiment on C33A, in the experiment on CAOV3, with CASKI, in the experiment on Es-2, with HeLa and in the experiment on Hek293T was “inactive” throughout. In addition, the Potency entry in the experiment on JEG-3 is “inactive”.

For the compound `CC(C)=CCC[C@](C)(O[C@@H]1O[C@H](CO[C@@H]2OC[C@@H](O)[C@H](O)[C@H]2O)[C@@H](O)[C@H](O)[C@H]1O)[C@H]1CC[C@]2(C)[C@@H]1[C@H](O)C[C@@H]1[C@@]3(C)CC[C@H](O[C@@H]4O[C@H](CO)[C@@H](O)[C@H](O)[C@H]4O)C(C)(C)[C@@H]3CC[C@]12C`, the Potency entry in the experiment with C33A, in the experiment with CAOV3, in the experiment on CASKI, in the experiment on Es-2, in the experiment on HeLa and with Hek293T was “inactive” throughout. Also, the Potency entry in the experiment with JEG-3 is “inactive”.

For the compound `C=C1C(=O)OC2/C=C(\CO)CC/C=C(\C=O)C(OC)C(OC(=O)C(C)CC)C12` (stereo not given), the Potency result in the experiment on C33A, with CAOV3, in the experiment with CASKI, with Es-2, in the experiment with HeLa and with Hek293T was “inactive” throughout. Further, the Potency entry in the experiment with JEG-3 was “inactive”.

On to `COc1cc2ncc(-c3ccccc3)nc2cc1OC`, for which the Potency result in the experiment on C33A, with CAOV3, in the experiment with CASKI, with Es-2, with Hek293T and in the experiment on JEG-3 was “inactive” each time. For the same compound, the Potency with HeLa is 3.55 µM (active).

In the case of `CCC(C)C(=O)Oc1cc(C)ccc1C1(COC(=O)C(C)C)CO1` (stereo not given), the Potency entry in the experiment on C33A, in the experiment on CAOV3, in the experiment on CASKI, in the experiment with Es-2, in the experiment on HeLa and in the experiment on Hek293T was “inactive” in each case. Further, the Potency entry in the experiment on JEG-3 is “inactive”.

Regarding `C=C(C)C(=O)O[C@H]1/C(C=O)=C\CC/C(CO)=C/[C@H]2OC(=O)C(=C)[C@@H]2[C@@H]1OC`, the Potency entry in the experiment on C33A, with CAOV3, in the experiment on CASKI, in the experiment with Es-2, in the experiment with HeLa and in the experiment with Hek293T was “inactive” each time. For the same compound, the Potency entry in the experiment on JEG-3 is “inactive”.

Regarding `COc1ccc(Sc2ccc(NC(=O)c3ccccc3Cl)cc2C#N)cc1`, the Potency result in the experiment on C33A, with CAOV3, in the experiment on CASKI, with Es-2, in the experiment with HeLa and in the experiment with Hek293T was “inactive” throughout. The Potency entry in the experiment on JEG-3 was “inactive”.

On to `CN1CCC(c2cn(C)c3ccc(OS(=O)(=O)c4c(F)cccc4F)cc23)CC1`, for which the Potency result in the experiment on C33A, in the experiment on CAOV3, with CASKI, in the experiment with Es-2, in the experiment on HeLa and with Hek293T was “inactive” throughout. Further, the Potency entry in the experiment with JEG-3 is “inactive”.

For `Cc1cc(CS(=O)(=O)c2ccccc2)cc(OCc2ccc(CN3CCCC3CO)cc2)c1` (stereo not given), the Potency result with C33A, with CAOV3, in the experiment with CASKI, in the experiment with Es-2, in the experiment on HeLa and with Hek293T was “inactive” throughout. The Potency entry with JEG-3 was “inactive”.

Take `C=C1CC[C@@H](O)[C@]2(C)CC[C@H]3C(=C)C(=O)O[C@@H]3[C@@H]12`: the Potency entry in the experiment with C33A, in the experiment with CAOV3, in the experiment with CASKI, with Es-2, with HeLa and in the experiment with Hek293T was “inactive” throughout. Also, the Potency result in the experiment on JEG-3 is “inactive”.

As for `CNC(=O)c1ccc2c(c1)CCO[C@H]2CCN1CCN(c2ccc(OC)cc2)CC1`, the Potency result in the experiment on C33A, with CAOV3, in the experiment on CASKI, with Es-2, with HeLa and in the experiment with Hek293T was “inactive” in each case. The Potency entry in the experiment on JEG-3 was “inactive”.

Take `COc1cc(OC)c2c(=O)[nH]c(-c3cc(C)c(OCCO)c(C)c3)nc2c1`: the Potency result in the experiment on C33A, in the experiment with CAOV3, in the experiment with CASKI, in the experiment on Es-2, in the experiment on HeLa and in the experiment with Hek293T was “inactive” in each case. Besides, the Potency entry in the experiment with JEG-3 is “inactive”.

`CC/C=C\CC1C(=O)C=CC1(CCCCC1CCC(=O)O1)OC(C)=O` (stereo not given): the Potency result in the experiment with C33A, in the experiment with CAOV3, in the experiment on CASKI, with Es-2, with HeLa and in the experiment on Hek293T was “inactive” each time. Besides, in the experiment on JEG-3, the Potency result is “inactive”.

`CCn1c(=O)c(-c2ccc(-c3cncs3)cc2Cl)cc2cnc(Nc3ccc(N4CCN(C)CC4)cc3)nc21`: the Potency result in the experiment with C33A, with CAOV3, in the experiment on CASKI, in the experiment on Es-2, with HeLa and in the experiment with Hek293T was “inactive” each time. The Potency result with JEG-3 was “inactive”.
